Molecules are shown by their SMILES. The source made the active and inactive calls. Unless noted, how the calls were made is not given here.

In general, inhibition refers to the drop in the measured response relative to a control, in per cent.

A short description of assay [1]: reduced mouse 2C T cell binding to pMHC/ICAM-1 vesicles – MLPCN validation set, flow cytometry, LFA-1/ICAM-1 modulator project, pilot screen (AID 2523;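 active means response below a set limit, under 55% cells CD8-positive and vesicle-bound, and CD8 cells' 90th-percentile brightness under 279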;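 on vesicle binding response: mean PE anti-B7-1 fluorescence of CD8+ cells relative to row control; 100% = QL9-loaded vesicles with DMSO vehicle in the same plate row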). To be noted: 2C mouse CD8+ T cells, at 7 µM, stronger effect = lower value; double positive events: measured here: CD8+/vesicle+ event percentage.
In assay [2] the target is Integrin beta-1 (Homo sapiens) + Integrin alpha-4 (Homo sapiens) (UniProt P13612+P05556). Kind of assay: alpha4beta1 integrin LIBS antibody binding reduction – U937 cells, HUTS-21 mAb, flow cytometry, validation set, VLA-4 allosteric modulator project, pilot screen (AID 2674;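 active means inhibition above 50%, about 3 SD of the validation set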;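 further: antibody binding induced by the VLA-4 ligand LDV present at three times its Kd; 0% = LDV ligand with antibody and no compound and 100% = antibody without LDV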). To be noted: HUTS-21 LIBS mAb binding, at 6.7 µM, stronger effect = higher value. On the technique in general: In flow cytometry, cells or beads pass a laser one at a time.

Assay [3] is described as follows: calorie-restriction mimetic ROS inhibitors, yeast – validation compound set, pilot screen (AID 2706;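 active means superoxide response below 65% of plate, a cut near 3 SD across the whole screen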;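 further: yeast exposed to compound for one week at 30 degrees C before staining; 100% = mean of all compound wells on the same plate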). As to conditions: S. cerevisiae aging, superoxide DHE fluorescence; at 10 µM; stronger effect = lower value.
In assay [4] the target is Beta-adrenergic receptor kinase 1 (Homo sapiens) (UniProt P25098). Nature of the assay: GRK2 binders displacing RNA aptamer, biochemical, validation, human GRK2, bead flow cytometry (AID 488806;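 active means aptamer binding inhibition above 30%, about 3 SD of noise from non-fluorescent compounds; inactive means inhibition at or below 30%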). As to conditions: bead-bound GRK2, FAM-aptamer displacement, at 10 µM, stronger effect = higher value.
Assay [5] addresses AP-2 complex subunit beta (Homo sapiens) (UniProt P63010). Kind of assay: beta-arrestin/AP2 interaction blockers – biochemical, validation set, GST-AP2 beads, flow cytometry, pilot screen (AID 504541;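 active means inhibition above 54%, about 3 SD of non-fluorescent compounds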;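 further: AP2 carries R879A mutation and is captured from E. coli lysate; bead-bound FITC arrestin peptide fluorescence measuring arrestin peptide binding to AP2; 0% = DMSO wells and 100% = excess unlabeled arrestin peptide control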). As to conditions: FITC arrestin peptide, at 10 µM, stronger effect = higher value.
Assay [6] can be described thus: cytosolic pH regulators acting via V-ATPase – S. cerevisiae, pHLuorin, HTS validation (AID 504600; in the data active means response above about 15%;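 further: plate controls were DMSO for no effect and reference compound for full effect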). As to conditions: V-ATPase proton transport, at 10 µM, stronger effect = higher value.
Assay [7] relates to anti-desmoglein-3 scFv antibody binding to human DSG3. Nature of the assay: blockers of pathogenic pemphigus antibody–desmoglein-3 binding – biochemical, validation compound set, bead-based, flow cytometry, pilot screen (AID 588368;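 active means binding below the plate cutoff, the plate median minus 3 SD, with a reading above zero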;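 further: signal is the median channel fluorescence of bead-bound GFP antibody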). To be noted: Protein G beads, DSG3-Fc, scFv-GFP binding, at 10 µM, stronger effect = lower value.
Assay [8] has as its system Botulinum neurotoxin type F light chain protease (Clostridium botulinum). Kind of assay: Clostridium botulinum type F light chain protease inhibitors, microsphere substrate cleavage, validation (AID 588459). As to conditions: multiplex microsphere protease substrate cleavage assay, flow cytometry; at 10 µM; stronger effect = higher value.
Assay [9] has as its target Botulinum neurotoxin type A (Clostridium botulinum) (UniProt P0DPI0). Kind of assay: BoNT/A light chain protease inhibitors, biochemical, multiplex microsphere flow cytometry, validation set (AID 588460). To be noted: at 10 µM, stronger effect = higher value.
Assay [10] has as its target Lethal factor (Bacillus anthracis) (UniProt P15917). Nature of the assay: Bacillus anthracis lethal factor inhibition, microsphere flow cytometry protease assay, validation at 10 µM (AID 588461). To be noted: multiplex microsphere protease cleavage assay, stronger effect = higher value.
The nature of assay [11]: Nile Red efflux blockade in pump-expressing yeast – validation compound set, multiplex, phenotypic, pilot screen (AID 588506;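 active means efflux inhibition above 0.42, the validation set average plus 4 SD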;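 further: Nile Red retained in cells so higher fluorescence means more efflux inhibition; 0 = negative control wells and 1 = enniatin B 25 µM full block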). To be noted: S. cerevisiae pump-expressing triplex, Nile Red efflux flow cytometry; at 10 µM; stronger effect = higher value.
Assay [12] has as its target ATP-binding cassette sub-family B member 6 (Homo sapiens) (UniProt Q9NP58). Nature of the assay: blockers of ABCB6-driven porphyrin uptake – K562-ABCB6 cells, flow cytometry, validation set, pilot screen (AID 588550;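 active means inhibition above the screen-wide mean plus 3 SD, about 51%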;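 further: 0% = DMSO wells and 100% = benzethonium chloride 70 µM positive control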). As to conditions: K562-ABCB6 porphyrin accumulation, 1 h, at 10 µM, stronger effect = higher value.
Assay [13] is described as follows: AML differentiation inducers, ER-HoxA9 marrow cells – cell-based, GFP/MAC1 double positive, flow cytometry, validation set, primary screen (AID 588685;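 active means differentiation response of at least 50%, scaled between solvent and reference control, from cells with both markers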;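 further: compound exposure lasts four days before antibody staining and flow analysis; 0% = DMSO wells and 100% = 5 µM fulvestrant positive control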). As to conditions: stronger effect = higher value.
The nature of assay [14]: hit retest on RPL19A-GFP reporter strain – cell-based, S. cerevisiae, flow cytometry, cherry picks, mother/daughter gates, confirmation (AID 2270;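 active means GFP response below 50% of the DMSO control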). To be noted: 3 h, at 10 µM, stronger effect = lower value, 100 = same GFP as DMSO wells.
A short description of assay [15]: yeast TOR pathway reporter LAP4-GFP change – cell-based, cherry picks, flow cytometry, mother/daughter gates, confirmation (AID 2271;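 active means GFP response above 150% of the DMSO control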;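 further: ratio of sample to DMSO plate mean so 100% equals DMSO level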). To be noted: S. cerevisiae LAP4-GFP strain, 3 h, at 10 µM, stronger effect = higher value.
A short description of assay [16]: TOR pathway CIT2 reporter hit retest – S. cerevisiae, GFP fusion, cherry picks, mother/daughter gates, confirmation (AID 2274;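 active means GFP response above 150% of the DMSO level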). As to conditions: S. cerevisiae CIT2-GFP strain, flow cytometry, 3 h, at 10 µM, stronger effect = higher value.
[17] abbreviates: measured here: daughter cell gate.
[18] abbreviates: measured here: mother cell gate.

Sequence of ATP-binding cassette sub-family B member 6 (Homo sapiens) (Q9NP58 whole entry, looked up): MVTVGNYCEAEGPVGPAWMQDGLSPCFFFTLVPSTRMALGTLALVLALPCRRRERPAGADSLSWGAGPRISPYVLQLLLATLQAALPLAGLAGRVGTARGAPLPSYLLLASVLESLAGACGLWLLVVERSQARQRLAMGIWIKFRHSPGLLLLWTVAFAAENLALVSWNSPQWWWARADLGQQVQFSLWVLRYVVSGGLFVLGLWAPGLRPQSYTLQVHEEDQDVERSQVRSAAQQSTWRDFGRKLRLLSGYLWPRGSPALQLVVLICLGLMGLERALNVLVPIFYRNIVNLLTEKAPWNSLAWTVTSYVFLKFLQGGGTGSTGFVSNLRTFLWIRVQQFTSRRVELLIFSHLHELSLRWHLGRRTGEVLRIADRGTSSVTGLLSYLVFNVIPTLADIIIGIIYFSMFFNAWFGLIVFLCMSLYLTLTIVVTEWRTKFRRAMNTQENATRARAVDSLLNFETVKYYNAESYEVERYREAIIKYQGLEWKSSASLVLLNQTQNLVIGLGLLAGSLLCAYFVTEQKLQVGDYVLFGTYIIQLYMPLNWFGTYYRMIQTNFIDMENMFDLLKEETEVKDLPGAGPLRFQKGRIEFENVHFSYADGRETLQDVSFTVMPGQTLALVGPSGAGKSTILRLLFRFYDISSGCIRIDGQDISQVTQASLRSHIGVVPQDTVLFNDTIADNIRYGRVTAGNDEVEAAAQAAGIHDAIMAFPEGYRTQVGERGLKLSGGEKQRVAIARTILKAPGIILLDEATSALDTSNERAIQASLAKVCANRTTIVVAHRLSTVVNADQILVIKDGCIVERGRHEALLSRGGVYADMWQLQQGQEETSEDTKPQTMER
Sequence of AP-2 complex subunit beta (Homo sapiens) (P63010 whole entry, looked up, one chain of several): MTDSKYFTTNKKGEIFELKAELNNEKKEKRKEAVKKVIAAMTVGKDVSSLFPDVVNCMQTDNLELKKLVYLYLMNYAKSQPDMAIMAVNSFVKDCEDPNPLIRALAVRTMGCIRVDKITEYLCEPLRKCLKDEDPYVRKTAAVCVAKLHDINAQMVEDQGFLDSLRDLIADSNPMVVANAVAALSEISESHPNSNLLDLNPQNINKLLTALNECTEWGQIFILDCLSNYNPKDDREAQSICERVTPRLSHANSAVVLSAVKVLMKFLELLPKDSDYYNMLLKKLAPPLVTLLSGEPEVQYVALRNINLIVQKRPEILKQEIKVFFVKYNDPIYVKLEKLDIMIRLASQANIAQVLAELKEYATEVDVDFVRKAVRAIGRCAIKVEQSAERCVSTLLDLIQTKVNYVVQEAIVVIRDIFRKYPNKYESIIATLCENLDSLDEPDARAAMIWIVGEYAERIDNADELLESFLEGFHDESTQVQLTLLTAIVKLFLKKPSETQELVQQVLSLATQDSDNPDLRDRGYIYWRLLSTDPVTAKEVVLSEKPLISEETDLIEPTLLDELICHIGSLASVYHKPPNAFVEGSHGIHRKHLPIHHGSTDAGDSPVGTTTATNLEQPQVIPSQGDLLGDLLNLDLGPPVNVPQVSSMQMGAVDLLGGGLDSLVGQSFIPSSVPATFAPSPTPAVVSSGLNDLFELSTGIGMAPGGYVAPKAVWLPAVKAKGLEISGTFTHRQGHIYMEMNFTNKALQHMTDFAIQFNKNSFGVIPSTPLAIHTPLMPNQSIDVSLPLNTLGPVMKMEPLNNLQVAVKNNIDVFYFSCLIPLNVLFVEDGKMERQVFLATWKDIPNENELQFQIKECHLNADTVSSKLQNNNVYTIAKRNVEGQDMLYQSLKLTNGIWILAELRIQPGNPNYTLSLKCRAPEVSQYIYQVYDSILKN
Sequence of Integrin beta-1 (Homo sapiens) + Integrin alpha-4 (Homo sapiens) (P05556 whole entry, looked up): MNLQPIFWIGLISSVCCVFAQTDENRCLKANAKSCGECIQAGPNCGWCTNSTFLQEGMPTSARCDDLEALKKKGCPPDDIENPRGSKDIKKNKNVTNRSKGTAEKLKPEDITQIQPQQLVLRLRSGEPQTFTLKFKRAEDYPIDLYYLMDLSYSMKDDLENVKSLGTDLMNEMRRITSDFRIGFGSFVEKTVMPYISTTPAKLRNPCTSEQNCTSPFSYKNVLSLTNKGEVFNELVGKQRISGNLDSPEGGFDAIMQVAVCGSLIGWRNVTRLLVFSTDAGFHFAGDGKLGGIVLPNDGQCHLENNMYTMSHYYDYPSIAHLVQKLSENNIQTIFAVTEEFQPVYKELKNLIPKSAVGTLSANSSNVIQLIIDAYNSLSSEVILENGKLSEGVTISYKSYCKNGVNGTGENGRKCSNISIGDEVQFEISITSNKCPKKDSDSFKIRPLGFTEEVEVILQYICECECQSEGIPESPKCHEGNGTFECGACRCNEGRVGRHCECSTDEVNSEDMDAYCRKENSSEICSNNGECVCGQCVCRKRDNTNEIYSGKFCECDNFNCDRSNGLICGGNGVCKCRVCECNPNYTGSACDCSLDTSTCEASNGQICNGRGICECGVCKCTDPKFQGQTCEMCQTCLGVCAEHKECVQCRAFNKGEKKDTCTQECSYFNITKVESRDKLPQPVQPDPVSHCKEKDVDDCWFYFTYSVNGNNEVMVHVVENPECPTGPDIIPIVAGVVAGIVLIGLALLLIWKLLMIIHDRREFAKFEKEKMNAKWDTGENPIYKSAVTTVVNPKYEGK
Sequence of Integrin beta-1 (Homo sapiens) + Integrin alpha-4 (Homo sapiens) (P13612 whole entry, looked up): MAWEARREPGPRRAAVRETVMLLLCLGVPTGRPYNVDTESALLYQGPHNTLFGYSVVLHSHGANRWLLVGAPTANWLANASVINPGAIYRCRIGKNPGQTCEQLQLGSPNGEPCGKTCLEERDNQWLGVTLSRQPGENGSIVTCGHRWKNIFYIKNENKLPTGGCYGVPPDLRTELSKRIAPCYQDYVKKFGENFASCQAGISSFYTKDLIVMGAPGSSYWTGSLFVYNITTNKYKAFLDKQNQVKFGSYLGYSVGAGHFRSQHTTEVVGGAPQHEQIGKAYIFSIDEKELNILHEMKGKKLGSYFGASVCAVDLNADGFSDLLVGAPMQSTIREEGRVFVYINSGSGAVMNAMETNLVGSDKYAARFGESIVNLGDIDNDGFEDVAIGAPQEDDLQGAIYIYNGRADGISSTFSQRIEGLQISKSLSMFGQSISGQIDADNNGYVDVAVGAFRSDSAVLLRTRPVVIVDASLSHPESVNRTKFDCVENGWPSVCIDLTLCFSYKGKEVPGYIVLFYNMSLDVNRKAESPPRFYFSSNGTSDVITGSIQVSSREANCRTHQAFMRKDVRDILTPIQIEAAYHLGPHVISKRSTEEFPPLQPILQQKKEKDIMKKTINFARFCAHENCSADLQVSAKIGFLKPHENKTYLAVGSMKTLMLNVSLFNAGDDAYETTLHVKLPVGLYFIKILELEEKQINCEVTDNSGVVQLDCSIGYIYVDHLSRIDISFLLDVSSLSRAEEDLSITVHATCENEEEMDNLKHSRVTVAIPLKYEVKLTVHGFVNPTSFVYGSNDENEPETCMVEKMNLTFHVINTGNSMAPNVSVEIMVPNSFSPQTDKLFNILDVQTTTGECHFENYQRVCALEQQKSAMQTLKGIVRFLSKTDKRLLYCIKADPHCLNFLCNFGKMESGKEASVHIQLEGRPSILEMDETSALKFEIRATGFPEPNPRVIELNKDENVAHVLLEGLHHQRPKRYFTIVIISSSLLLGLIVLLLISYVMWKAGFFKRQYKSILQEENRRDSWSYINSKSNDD
Sequence of Lethal factor (Bacillus anthracis) (P15917 whole entry, looked up): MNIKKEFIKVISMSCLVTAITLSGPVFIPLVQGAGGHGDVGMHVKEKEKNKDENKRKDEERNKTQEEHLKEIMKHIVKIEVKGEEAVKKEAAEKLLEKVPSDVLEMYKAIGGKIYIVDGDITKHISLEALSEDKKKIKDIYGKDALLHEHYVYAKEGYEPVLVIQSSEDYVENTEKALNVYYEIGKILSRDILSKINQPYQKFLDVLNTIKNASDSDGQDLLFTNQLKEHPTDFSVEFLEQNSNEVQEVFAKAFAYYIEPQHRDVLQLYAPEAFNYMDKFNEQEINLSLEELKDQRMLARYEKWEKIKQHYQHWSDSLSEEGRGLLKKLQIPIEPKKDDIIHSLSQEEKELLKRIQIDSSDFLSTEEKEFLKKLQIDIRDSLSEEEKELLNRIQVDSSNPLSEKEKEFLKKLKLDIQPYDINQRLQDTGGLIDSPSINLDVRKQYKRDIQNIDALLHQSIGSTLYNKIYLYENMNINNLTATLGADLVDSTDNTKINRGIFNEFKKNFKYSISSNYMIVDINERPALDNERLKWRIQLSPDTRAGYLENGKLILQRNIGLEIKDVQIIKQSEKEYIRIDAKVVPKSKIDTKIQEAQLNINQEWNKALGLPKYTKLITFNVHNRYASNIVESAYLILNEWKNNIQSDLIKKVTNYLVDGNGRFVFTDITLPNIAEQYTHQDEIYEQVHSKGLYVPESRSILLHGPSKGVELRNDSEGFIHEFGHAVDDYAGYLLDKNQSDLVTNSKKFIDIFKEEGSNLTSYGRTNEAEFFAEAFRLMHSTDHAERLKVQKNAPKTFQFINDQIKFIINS

`COc1cc(/C=C2\C(=O)NC(=O)N(c3ccccc3)C2=O)c([N+](=O)[O-])cc1OC`: the double positive events in [1] worked out at 61.7%. The vesicle binding response in assay [1] was 106% (inactive). The inhibition in assay [2] is 13.7% (inactive); in assay [5], 5.39% (inactive); in [8], -4.1% (inactive); in assay [9] it was -1.1% (inactive); in [10] it was -1.8% (inactive); in assay [12] it was -21% (inactive). Besides, in [3], the superoxide response (% of plate) was 102% (inactive). Besides, the aptamer binding inhibition in assay [4] is 3% (inactive). Moreover, the response in assay [6] was 3.62% (inactive). In [7], the binding (% of control) was 105% (inactive). Moreover, in [11], the efflux inhibition (fraction of control) was -0.09 (inactive). In addition, the differentiation response in assay [13] was -8.96% (inactive).
`CC12CCC3C(CC=C4CC5(CCC43C)OCCO5)C1CCC2=O` (centres undefined) showed a double positive events in [1] of 65.4%. Further, the vesicle binding response in assay [1] is 179% (inactive). Also, the inhibition in [2] is -9.06% (inactive); in [5] it was -3.19% (inactive); in [8], 4.6% (inactive); in assay [9], -0.8% (inactive); in [10] it was 3.9% (inactive); in assay [12], 15% (inactive). Besides, the superoxide response (% of plate) in [3] was 95.3% (inactive). Moreover, the aptamer binding inhibition in [4] was 3% (inactive). Also, in [6], the response is 0.24% (inactive). Further, in assay [7], the binding (% of control) was 108% (inactive). In addition, the efflux inhibition (fraction of control) in assay [11] was -0.24 (inactive). In assay [13], the differentiation response is -4.09% (inactive).
`c1ccc2c(c1)OCC(C1=NCCN1)O2` (centres undefined): the double positive events in assay [1] stood at 56.2%. Further, the vesicle binding response in assay [1] was 163% (inactive). Besides, the inhibition is 0.69% (inactive) in [2]; -3.31% (inactive) in assay [5]; -2.1% (inactive) in assay [8]; 0.1% (inactive) in [9]; 0.2% (inactive) in [10]; 7% (inactive) in assay [12]. The superoxide response (% of plate) in assay [3] was 90.8% (inactive). For the same compound, in assay [4], the aptamer binding inhibition was 1% (inactive). In assay [6], the response is 3.01% (inactive). For the same compound, the binding (% of control) in [7] is 99.6% (inactive). Besides, the efflux inhibition (fraction of control) in assay [11] is -0.12 (inactive). Further, the differentiation response in assay [13] was -19.6% (inactive).
In the case of `NCC(O)c1ccc(O)cc1` (centres undefined), the double positive events in assay [1] stood at 66.5%. For the same compound, the vesicle binding response in [1] is 150% (inactive). Besides, the inhibition in assay [2] is -2.27% (inactive); in assay [5], -8.51% (inactive); in [8], 1.9% (inactive); in [9], 1% (inactive); in [10], 6% (inactive); in assay [12] it was 8% (inactive). Further, the superoxide response (% of plate) in assay [3] was 94.8% (inactive). In addition, the aptamer binding inhibition in assay [4] is 2% (inactive). Moreover, the response in [6] is 2.02% (inactive). For the same compound, the binding (% of control) in assay [7] is 103% (inactive). Also, in [11], the efflux inhibition (fraction of control) was -0.35 (inactive). Further, in [13], the differentiation response was 2.46% (inactive).
With `Cc1ccc(/C=C2\C(=O)NC(=O)N(CC3CCCO3)C2=O)s1` (centres undefined), the GFP response vs DMSO in [14] was 92.7% (inactive); in [14] (setting [17]), 95.9%; in [14] (setting [18]) it was 94.8%. The results for the GFP response relative to DMSO in assay [15], in [15] (measured here: daughter cell gate response) and in [15] (measured here: mother cell gate response) were 102% (inactive), 102% and 104%, respectively. In addition, the GFP response, % of DMSO is 82.6% (inactive) in [16], 86.2% in assay [16] (setting [17]) and 79.5% in assay [16] (setting [18]).
In assay [1], `CC/C(=C\C=C\[C@@H]1C=C[C@@H]2CCC[C@H]2[C@@H]1C(=O)c1ccc[nH]1)[C@@H]1O[C@@H]([C@@H](C)C(=O)O)CC[C@@H]1C` displayed a double positive events of 60.2%. In addition, the vesicle binding response in assay [1] is 275% (inactive). The inhibition is -7.08% (inactive) in assay [2]; 0.83% (inactive) in assay [5]; 1.9% (inactive) in assay [8]; 0.5% (inactive) in assay [9]; -4.4% (inactive) in [10]; -1% (inactive) in assay [12]. Also, in [3], the superoxide response (% of plate) is 94% (inactive). Besides, the aptamer binding inhibition in [4] was 2% (inactive). For the same compound, the response in assay [6] was -0.4% (inactive). In addition, the binding (% of control) in [7] is 107% (inactive). Moreover, the efflux inhibition (fraction of control) in assay [11] was 0 (inactive). Also, the differentiation response in [13] was -4% (inactive).
